In the supplement of paper PMC11732987, “Enantioselective OTUD7B fragment discovery through chemoproteomics screening and high-throughput optimisation” (Communications Chemistry, 2025):

Assays:
Test in all cases: log2 ratio of Biotin-Ahx-Ub-VS probe labelling (fragment/DMSO); higher = less target engagement (more negative = stronger competition), active = hit call of the paper (q ≤ 0.05, log2 ratio ≤ -1)
Settings in all cases: compound concentration: 200 uM; treatment time: 3 h
ALG13 = biological target: T1, ALG13 (UniProt Q9NP73)
T1 sequence (whole entry): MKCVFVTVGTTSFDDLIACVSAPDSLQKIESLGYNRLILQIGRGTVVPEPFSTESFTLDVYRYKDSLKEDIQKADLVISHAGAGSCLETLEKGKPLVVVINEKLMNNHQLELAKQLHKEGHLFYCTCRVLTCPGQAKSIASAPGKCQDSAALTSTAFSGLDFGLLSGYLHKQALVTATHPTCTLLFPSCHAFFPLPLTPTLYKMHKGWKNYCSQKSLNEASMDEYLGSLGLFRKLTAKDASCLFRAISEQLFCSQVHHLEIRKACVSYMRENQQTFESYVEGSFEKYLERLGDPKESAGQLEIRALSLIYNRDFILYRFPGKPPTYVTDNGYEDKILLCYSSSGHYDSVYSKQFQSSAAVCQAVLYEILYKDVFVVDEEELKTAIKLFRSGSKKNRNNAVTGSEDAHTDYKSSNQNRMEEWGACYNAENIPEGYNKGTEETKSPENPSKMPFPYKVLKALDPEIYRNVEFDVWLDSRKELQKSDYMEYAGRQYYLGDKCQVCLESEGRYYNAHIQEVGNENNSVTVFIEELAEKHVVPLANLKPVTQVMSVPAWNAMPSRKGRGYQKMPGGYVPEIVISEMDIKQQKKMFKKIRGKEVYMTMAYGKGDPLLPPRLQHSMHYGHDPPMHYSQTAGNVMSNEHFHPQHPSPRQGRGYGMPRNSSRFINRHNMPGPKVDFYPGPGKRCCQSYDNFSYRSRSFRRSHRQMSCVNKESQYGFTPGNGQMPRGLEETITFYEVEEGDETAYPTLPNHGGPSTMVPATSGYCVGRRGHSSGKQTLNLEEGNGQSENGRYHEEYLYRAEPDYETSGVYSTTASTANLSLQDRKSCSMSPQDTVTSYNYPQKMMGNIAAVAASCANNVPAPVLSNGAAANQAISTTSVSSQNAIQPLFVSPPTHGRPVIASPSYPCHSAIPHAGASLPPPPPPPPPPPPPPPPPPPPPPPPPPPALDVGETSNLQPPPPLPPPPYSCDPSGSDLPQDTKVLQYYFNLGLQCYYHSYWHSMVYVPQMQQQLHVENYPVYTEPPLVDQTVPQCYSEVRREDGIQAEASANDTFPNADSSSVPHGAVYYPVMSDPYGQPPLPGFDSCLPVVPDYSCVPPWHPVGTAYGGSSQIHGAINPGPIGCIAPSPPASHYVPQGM
Summary of the method: (§1)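 Lysate from HEK293T cells, 495 µg per sample in Tris/CHAPS/IGEPAL buffer with protease inhibitors, was treated for 3 h in triplicate with fragment at 200 µM or vehicle. Biotin-Ahx-Ub-VS was next added at 0.5 µM final for 1 h. The labelled DUBs were enriched with NeutrAvidin, digested with LysC and trypsin, and run by diaPASEF LC-MS/MS, with values given as average log2 fragment/vehicle ratios by unpaired t-test on global-median-normalised Spectronaut quantities of proteins with ≥2 unique peptides.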

ATXN3 = ATXN3 (UniProt P54252)
Sequence of ATXN3 (P54252 whole entry): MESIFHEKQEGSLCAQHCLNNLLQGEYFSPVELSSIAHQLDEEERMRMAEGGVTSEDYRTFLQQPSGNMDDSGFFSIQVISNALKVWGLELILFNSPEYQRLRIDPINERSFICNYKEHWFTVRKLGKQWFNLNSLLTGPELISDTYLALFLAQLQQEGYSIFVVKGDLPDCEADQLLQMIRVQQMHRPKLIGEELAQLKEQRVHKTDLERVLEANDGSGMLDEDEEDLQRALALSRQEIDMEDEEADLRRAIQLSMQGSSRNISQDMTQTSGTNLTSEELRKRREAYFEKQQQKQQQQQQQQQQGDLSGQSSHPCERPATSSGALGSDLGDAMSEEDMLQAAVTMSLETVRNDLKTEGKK
Summary of the method: as §1

BAP1 = biological target: T2, BAP1 (UniProt Q92560)
T2 sequence (whole entry): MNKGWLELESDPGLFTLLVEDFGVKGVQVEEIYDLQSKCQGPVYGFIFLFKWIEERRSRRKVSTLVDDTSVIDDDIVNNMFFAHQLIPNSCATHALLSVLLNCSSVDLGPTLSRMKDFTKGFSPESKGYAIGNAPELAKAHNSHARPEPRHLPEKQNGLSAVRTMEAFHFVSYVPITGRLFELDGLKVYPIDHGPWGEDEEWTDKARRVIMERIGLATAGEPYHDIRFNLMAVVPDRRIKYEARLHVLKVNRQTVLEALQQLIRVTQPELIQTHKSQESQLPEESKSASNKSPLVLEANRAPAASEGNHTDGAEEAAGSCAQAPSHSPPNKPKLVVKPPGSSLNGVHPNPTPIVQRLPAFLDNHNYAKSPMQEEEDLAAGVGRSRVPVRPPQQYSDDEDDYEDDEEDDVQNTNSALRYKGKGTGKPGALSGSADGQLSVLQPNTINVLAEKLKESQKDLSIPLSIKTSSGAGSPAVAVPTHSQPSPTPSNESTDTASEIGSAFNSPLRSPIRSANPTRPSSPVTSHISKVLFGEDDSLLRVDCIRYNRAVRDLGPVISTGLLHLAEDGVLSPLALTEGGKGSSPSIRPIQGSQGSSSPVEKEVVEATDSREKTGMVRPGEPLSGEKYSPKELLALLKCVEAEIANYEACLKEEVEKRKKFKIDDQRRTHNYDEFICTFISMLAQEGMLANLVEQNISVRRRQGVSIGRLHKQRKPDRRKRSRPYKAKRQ
Summary of the method: as §1

EIF3F = EIF3F (UniProt O00303)
Sequence of EIF3F (O00303 whole entry): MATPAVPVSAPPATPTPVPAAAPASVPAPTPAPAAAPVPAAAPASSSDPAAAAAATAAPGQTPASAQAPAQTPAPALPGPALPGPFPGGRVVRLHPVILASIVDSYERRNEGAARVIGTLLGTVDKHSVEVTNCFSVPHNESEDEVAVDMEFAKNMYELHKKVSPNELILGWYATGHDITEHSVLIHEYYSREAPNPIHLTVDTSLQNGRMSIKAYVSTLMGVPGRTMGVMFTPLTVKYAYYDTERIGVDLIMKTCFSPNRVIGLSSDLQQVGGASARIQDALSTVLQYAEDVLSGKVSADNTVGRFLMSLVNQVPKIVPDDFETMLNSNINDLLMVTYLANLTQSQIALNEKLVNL
Summary of the method: as §1

EIF3H = EIF3H (UniProt O15372)
Sequence of EIF3H (O15372 whole entry): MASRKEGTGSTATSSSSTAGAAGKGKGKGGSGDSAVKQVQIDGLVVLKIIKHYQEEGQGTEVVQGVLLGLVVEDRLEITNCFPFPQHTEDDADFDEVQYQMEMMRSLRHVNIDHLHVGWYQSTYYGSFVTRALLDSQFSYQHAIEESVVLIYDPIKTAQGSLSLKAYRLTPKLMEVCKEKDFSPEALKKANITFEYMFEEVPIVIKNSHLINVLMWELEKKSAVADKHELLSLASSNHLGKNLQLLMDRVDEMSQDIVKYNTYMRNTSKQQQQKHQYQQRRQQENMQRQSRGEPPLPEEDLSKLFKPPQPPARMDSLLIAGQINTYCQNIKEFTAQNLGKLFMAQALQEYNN
Summary of the method: as §1

FAM105A = biological target: T3, FAM105A (UniProt Q9NUU6)
T3 sequence (whole entry): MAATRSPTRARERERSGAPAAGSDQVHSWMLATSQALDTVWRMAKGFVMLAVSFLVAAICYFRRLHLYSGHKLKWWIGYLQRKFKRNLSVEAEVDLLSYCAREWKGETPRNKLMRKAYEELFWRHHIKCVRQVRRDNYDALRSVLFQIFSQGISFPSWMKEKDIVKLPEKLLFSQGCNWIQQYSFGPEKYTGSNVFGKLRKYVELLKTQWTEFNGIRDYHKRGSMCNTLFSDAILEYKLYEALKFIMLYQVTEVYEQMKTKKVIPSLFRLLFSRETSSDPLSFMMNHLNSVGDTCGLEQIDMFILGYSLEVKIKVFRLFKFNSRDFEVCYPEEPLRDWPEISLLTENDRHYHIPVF
Summary of the method: as §1

OTUB1 = OTUB1 (UniProt Q96FW1)
Sequence of OTUB1 (Q96FW1 whole entry): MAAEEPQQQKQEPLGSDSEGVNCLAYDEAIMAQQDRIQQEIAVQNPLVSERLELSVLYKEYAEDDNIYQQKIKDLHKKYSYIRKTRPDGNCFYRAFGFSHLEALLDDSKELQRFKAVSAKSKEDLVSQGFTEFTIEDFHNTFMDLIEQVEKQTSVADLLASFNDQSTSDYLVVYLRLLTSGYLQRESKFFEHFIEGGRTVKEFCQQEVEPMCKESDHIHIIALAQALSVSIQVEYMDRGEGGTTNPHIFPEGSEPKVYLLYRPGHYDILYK
Summary of the method: as §1

OTUD4 = biological target: T4, OTUD4 (UniProt Q01804)
T4 sequence (whole entry): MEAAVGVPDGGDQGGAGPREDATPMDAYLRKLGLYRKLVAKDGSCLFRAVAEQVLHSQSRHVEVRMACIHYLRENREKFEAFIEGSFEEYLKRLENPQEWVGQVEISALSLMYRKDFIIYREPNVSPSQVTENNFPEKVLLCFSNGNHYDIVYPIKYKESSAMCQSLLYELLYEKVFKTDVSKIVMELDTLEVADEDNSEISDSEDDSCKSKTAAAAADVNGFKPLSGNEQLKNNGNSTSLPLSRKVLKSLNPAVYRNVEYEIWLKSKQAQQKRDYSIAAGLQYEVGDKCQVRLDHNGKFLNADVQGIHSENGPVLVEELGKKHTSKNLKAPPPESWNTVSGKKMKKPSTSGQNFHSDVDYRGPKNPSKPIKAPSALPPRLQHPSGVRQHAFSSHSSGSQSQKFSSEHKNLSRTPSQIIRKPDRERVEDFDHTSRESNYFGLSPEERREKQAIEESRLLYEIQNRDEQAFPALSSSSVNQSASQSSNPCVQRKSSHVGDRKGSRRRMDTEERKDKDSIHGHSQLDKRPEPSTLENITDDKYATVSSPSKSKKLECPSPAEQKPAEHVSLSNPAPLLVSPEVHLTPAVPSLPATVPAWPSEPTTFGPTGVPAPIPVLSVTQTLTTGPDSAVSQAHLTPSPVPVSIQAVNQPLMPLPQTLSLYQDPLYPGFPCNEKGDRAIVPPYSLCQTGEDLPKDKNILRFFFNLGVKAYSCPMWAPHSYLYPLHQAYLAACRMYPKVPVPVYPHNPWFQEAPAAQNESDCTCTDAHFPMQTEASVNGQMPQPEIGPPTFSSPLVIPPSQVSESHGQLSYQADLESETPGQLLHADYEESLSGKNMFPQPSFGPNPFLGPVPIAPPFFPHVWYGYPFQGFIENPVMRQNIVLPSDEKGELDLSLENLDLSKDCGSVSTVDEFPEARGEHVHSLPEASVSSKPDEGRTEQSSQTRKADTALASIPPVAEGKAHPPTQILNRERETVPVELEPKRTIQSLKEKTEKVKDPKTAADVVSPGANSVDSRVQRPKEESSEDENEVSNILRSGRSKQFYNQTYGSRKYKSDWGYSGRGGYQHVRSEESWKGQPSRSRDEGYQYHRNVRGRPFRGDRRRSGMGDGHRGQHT
Summary of the method: as §1

OTUD5 = biological target: T5, OTUD5 (UniProt Q96G74)
T5 sequence (whole entry): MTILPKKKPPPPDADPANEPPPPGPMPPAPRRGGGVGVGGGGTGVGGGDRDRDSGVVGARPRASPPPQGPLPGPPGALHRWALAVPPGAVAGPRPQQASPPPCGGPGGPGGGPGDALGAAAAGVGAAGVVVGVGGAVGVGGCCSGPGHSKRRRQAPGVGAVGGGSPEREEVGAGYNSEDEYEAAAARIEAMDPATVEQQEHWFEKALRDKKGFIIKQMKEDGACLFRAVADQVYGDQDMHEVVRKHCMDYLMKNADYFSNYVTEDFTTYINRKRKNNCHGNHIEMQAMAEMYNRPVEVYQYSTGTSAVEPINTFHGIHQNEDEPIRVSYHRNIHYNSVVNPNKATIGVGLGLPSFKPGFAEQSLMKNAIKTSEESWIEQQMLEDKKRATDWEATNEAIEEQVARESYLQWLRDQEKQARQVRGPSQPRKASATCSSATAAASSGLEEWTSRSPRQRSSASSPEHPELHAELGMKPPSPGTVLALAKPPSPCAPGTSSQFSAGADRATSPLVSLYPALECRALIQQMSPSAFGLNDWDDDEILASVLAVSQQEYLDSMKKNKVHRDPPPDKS
Summary of the method: as §1

Measured: log2 ratio of Biotin-Ahx-Ub-VS probe labelling

O=C(CCl)Nc1cc2c(cc1Cl)OCCCO2
active: BAP1 -3.43
inactive: ALG13 0.0687 | ATXN3 -0.0939 | EIF3F -0.197 | EIF3H -0.577 | FAM105A 0.278 | OTUB1 -0.0827 | OTUD4 0.136 | OTUD5 -0.0905
